Reference: PubChem BioAssay (EPA / NIEHS)
“And” between values parts separate entries of the source, which are not always exact repeats. Equal entries are not always repeated. Results filed as inconclusive are left out. A structure can be active in one record and inactive in another. The source made the active and inactive calls. The calls were made as follows, unless noted: active = hit-call score of the fitted dose curve at least 0.9, where 1 is the maximum; inactive = score below 0.9.

Key:
[1] = CCTE_Shafer_MEA_dev_active_electrodes_number: CCTE's Neural Network Formation Assay for Number of Active Electrodes, Shafer Lab (AID 2284040; active = hit-call score of the fitted dose curve at least 0.9, where 1 is the maximum;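 as to AC50: potency for loss of active electrodes versus DMSO so lower counts are hits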)
In short: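 Primary rat cortical neurons on 16-electrode MEA wells, exposed from day 0 through day 12 with compound renewed at DIV 5 and 9 feeds. Active electrodes (mean firing ≥5 spikes/min) counted at DIV 5, 7, 9, 12; trapezoidal AUC across days, loss-of-signal versus DMSO.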

[2] = CCTE_Shafer_MEA_dev_burst_duration_mean: CCTE's Neural Network Formation Assay for Mean Burst Duration, Shafer Lab (AID 2284045);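 as to AC50: curve fitted for loss meaning shorter burst duration than DMSO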
In short: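 Primary rat cortical neurons on 48-well 16-electrode MEA plates, exposed from day 0 with renewal at DIV 5 and 9; spontaneous activity recorded on days 5, 7, 9, 12. Well-mean burst duration across bursting electrodes, collapsed as trapezoidal AUC; DMSO baseline.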

[3] = CCTE_Shafer_MEA_dev_interburst_interval_mean: CCTE's Neural Network Formation Assay for Mean Interburst Interval, Shafer Lab (AID 2284046);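 also: well-mean interburst interval of bursting electrodes as AUC over four recording days; curve fitted for decrease in interburst interval relative to DMSO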
In short: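 Recordings on days 5, 7, 9 and 12 give well-mean interburst interval across actively bursting electrodes, summarized as area under the curve. Cultures: rat cortical neurons, continuous exposure from day 0, compound renewed at feeds; decrease analyzed versus DMSO.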

[4] = CCTE_Shafer_MEA_dev_inter_network_spike_interval_mean: CCTE's Neural Network Formation Assay for Mean Inter-network Spike Interval, Shafer Lab (AID 2284047);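 as to AC50: potency for a decrease in mean inter-network spike interval below DMSO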
In short: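 Primary rat cortical neurons on 16-electrode MEA wells, exposed from plating day 0 through DIV 12, compound renewed at DIV 5 and 9 media changes. Mean interval between network-spike peaks recorded DIV 5, 7, 9, 12; collapsed as trapezoidal AUC, fitted downward versus DMSO.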

[5] = CCTE_Shafer_MEA_dev_network_spike_number: CCTE's Neural Network Formation Assay for Number of Network Spikes, Shafer Lab (AID 2284048);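 as to AC50: fit as a loss of signal meaning fewer network spikes than DMSO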
In short: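 Primary rat cortical neurons on PEI/laminin 48-well MEA plates, dosed from plating day 0 for 12 days, renewed at DIV 5 and 9. Network spike counts recorded DIV 5, 7, 9, 12, collapsed as trapezoidal AUC; DMSO baseline.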

[6] = CCTE_Shafer_MEA_dev_network_spike_peak: CCTE's Neural Network Formation Assay for Mean Number of Electrodes in Network Spike, Shafer Lab (AID 2284049);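 as to AC50: fitted for loss of signal meaning fewer electrodes in network spikes than DMSO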
In short: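 Network-spike peak electrode count from recordings on days 5, 7, 9 and 12 was combined as trapezoidal area under the curve. Rat cortical cultures were treated continuously from plating, with compound renewed at each feed (DIV 5, 9); fits versus DMSO.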

[7] = CCTE_Shafer_MEA_dev_bursting_electrodes_number: CCTE's Neural Network Formation Assay for Number of Bursting Electrodes, Shafer Lab (AID 2284043; active = hit-call score of the fitted dose curve at least 0.9, where 1 is the maximum;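 as to AC50: potency is for loss of bursting electrodes relative to DMSO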)
In short: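 Primary rat cortical neurons plated on 16-electrode MEA wells, exposed from day 0 with compound renewed at DIV 5 and 9. Electrodes bursting ≥1 burst per 2 min counted on days 5, 7, 9 and 12; trapezoidal AUC across days, fitted for loss versus DMSO.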

[8] = target: Estrogen receptor (Homo sapiens) (UniProt P03372); assay: CCTE_Deisenroth_AIME_384WELL_LUC_Shift: CCTE's 384-well Estrogen Receptor Transactivation Assay with AIME metabolic competence data shift (ERTA luciferase; difference in metabolism positive and negative), Deisenroth Lab (AID 2284041);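 also: shift is response with S9 minus without S9 so positive means metabolism raised ER signal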
Sequence of Estrogen receptor (Homo sapiens) (P03372 whole entry, looked up): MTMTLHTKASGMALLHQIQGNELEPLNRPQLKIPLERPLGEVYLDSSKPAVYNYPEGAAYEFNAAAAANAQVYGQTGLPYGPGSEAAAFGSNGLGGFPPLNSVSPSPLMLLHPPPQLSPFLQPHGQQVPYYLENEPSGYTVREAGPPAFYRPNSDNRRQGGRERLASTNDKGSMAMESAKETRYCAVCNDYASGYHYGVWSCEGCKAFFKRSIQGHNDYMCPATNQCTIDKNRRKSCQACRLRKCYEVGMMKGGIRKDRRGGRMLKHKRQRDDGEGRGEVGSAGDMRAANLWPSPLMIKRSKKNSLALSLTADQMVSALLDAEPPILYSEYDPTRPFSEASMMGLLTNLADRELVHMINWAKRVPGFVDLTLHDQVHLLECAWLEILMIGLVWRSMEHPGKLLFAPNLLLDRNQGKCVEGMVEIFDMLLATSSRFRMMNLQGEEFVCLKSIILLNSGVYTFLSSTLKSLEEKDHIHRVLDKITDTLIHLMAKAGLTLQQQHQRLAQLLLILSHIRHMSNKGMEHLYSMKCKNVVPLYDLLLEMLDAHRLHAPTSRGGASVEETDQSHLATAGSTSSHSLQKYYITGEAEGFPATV
In short: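 Chemicals (0.002–200 uM, 10 points) pre-incubated 2 h with alginate-encapsulated induced male Sprague Dawley rat liver S9 or S9-free, then medium applied 24 h to VM7Luc4E2 cells; luciferase. Endpoint is per-concentration difference, S9-positive minus negative.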

[9] = system: DIO2 (gene 1734); assay: CCTE_GLTED_hDIO2: CCTE's human Deiodinase 2 (DIO2) Inhibition Assay, Great Lakes Toxicology and Ecology Division (GLTED) Lab (AID 2284050; active = hit-call score of the fitted dose curve at least 0.9, where 1 is the maximum)
Procedure: CCTE_GLTED_hDIO2 is a cell-free, single-readout assay designed to test the inhibitory activity of chemicals toward human iodothyronine Deiodinase type 2 (DIO2) enzyme. Enzyme is incubated in presence of test chemical for 3 hours during which uninhibited enzyme liberates free iodide from substrate. Free iodide is measured in a second step using the Sandell-Kolthoff method.CCTE_GLTED_hDIO2 is the assay component measured from the CCTE_GLTED_hDIO2 assay. It is designed to make measurements of enzyme activity, a form of enzyme reporter, as detected with absorbance signals by spectrophotometry.Data from the assay component CCTE_GLTED_hDIO2 was analyzed into 1 assay endpoint. This assay endpoint, CCTE_GLTED_hDIO2, was analyzed in the positive analysis fitting direction relative to DMSO as the negative control and baseline of activity. Using a type of enzyme reporter, loss-of-signal activity can be used to understand changes in the enzymatic activity as they relate to the gene DIO2. Furthermore, this assay endpoint can be referred to as a primary readout, because the performed assay has only produced 1 assay endpoint. To generalize the intended target to other relatable targets, this assay endpoint is annotated to the 'deiodinase' intended target family, where the subfamily is 'deiodinase Type 2'.
Human deiodinase type 2 (hDIO2) assay, developed at Great Lakes Toxicology and Ecology Division (GLTED) within the EPA's Center for Computational Toxicology and Exposure (CCTE), is designed to test the chemicals' ability to inhibit DIO2. Assay is based on iodide release measured by the Sandell-Kolthoff method and is run in 96-well plate format with assay plates run in triplicate (n=3). The method used for the deiodinase assay was largely based on Renko et al. (2012, 2015). These works describe the utilization of the SK reaction to measure deiodinase-liberated iodide in a 96-well-plate format. […]

Measured: AC50

OCCC(F)(F)C(F)(F)C(F)(F)C(F)(F)F
not listed: [7] | [8] | [9]
inactive: all other assays above

Nc1ccn([C@@H]2O[C@H](CO)[C@@H](O)[C@@H]2O)c(=O)n1
active: [1] 185 nM and 303 nM | [7] 195 nM and 215 nM | [2] 248 nM and 1.85 µM | [3] 158 nM and 437 nM | [4] 0.14 µM | [5] 144 nM and 143 nM | [6] 160 nM and 623 nM
inactive: [4]

FC(F)(F)COC(OCC(F)(F)F)OCC(F)(F)F
not listed: [8] | [9]
inactive: all other assays above

CCCCC(CC)C(=O)OCCOCCOCCOC(=O)C(CC)CCCC (configuration not stated)
inactive: [8]

O=C(Cl)C(F)(F)C(F)(F)C(F)(F)C(=O)Cl
not listed: [8] | [9]
inactive: all other assays above

NC(=O)N1c2ccccc2C=Cc2ccccc21
not listed: [8] | [9]
inactive: all other assays above

C[C@]12C=CC(=O)C=C1CC[C@H]1[C@@H]3C[C@@H](O)[C@](O)(C(=O)CO)[C@@]3(C)C[C@H](O)[C@@]12F
active: [6] 116 nM
inactive: [1] | [7] | [3] | [4] | [5]

CCCC(CCC)C(=O)O
not listed: [4] | [8] | [9]
inactive: all other assays above

OC(Cn1cncn1)(Cn1cncn1)c1ccc(F)cc1F
active: [4] 3.83 µM
inactive: [1] | [2] | [3] | [5] | [6]

c1ccc2cc3ccccc3cc2c1
not listed: [8] | [9]
inactive: all other assays above

CCCCCCCCCCCCCCCCOS(=O)(=O)O
active: [9] 28.9 µM

NNC(=O)c1ccncc1
active: [7] 595 nM | [6] 2980 nM
not listed: [8] | [9]
inactive: all other assays above

CC(C)c1nnc2ccc(-c3ocnc3-c3cc(F)ccc3F)cn12
inactive: [8]

c1ccc(C(O[C@@H]2CCCN(CCc3ccc4c(c3)OCO4)C2)c2ccccc2)cc1
inactive: [8]

NCC(F)(F)C(F)(F)C(F)(F)C(F)(F)F
not listed: [8] | [9]
inactive: all other assays above

CC(C)CCCCCCOC(=O)C1CCCCC1C(=O)OCCCCCCC(C)C (configuration not stated)
inactive: [8]

FC(F)(F)C(F)(F)C(F)(F)C(F)(F)C(F)(F)C(F)(F)I
not listed: [8] | [9]
inactive: all other assays above

COc1cc(C(C)C)c2c(c1)S(=O)(=O)N(COc1cc(=O)n3cccc(OCCN4CCCCC4)c3n1)C2=O
active: [9] 11.7 µM
